According to the supplement of paper PMC9948646:
A number with no mark means an inactive call.

System: gramicidin D channels in DC22:1PC lipid vesicles (bilayer-modifying potency)
Experiment: initial Tl+ fluorescence quench rate relative to no-drug control (NormRate, gramicidin monomer-dimer shift) (ratio (fold of control)); higher = stronger bilayer-modifying effect (equilibrium shifted toward conducting dimers), active = 1.5 or more
Details: 10 µM; lipid concentration 50 µM; temperature: 25 °C
Protocol: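 Stopped-flow fluorescence quench assay: ANTS-loaded DC22:1PC large unilamellar vesicles doped with gramicidin D (1:2000), 50 µM lipid, equilibrated 10 min with 10 µM drug (0.1% DMSO), mixed with Tl+ quench buffer at 25°C. Initial quench rate (Tl+ influx) was fitted with a modified stretched exponential and normalised to the no-drug control rate (NormRate); duplicates from two independent LUV preparations (triplicates for 7 drugs).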

| Structure (SMILES) | initial Tl+ fluorescence quench rate |
| --- | --- |
| Cc1ccc2[nH]c3c(NCCN(C)C)ncnc3c2c1 | 1.05 |
| Cc1ccc2c(c1C)NC(=O)[C@@]21NN=C(c2ccccc2)S1 | 1.38 |
| C[C@@H](Oc1cccc(Cl)c1)C(=O)Nc1ccc2oc(-c3ccncc3)nc2c1 | 1.72 (active) |
| Cc1cc(OCC(=O)NCc2ccccc2)c2cc(Br)ccc2n1 | 1.45 |
| COC(=O)c1c(NC(=O)c2cc3ccccc3oc2=O)sc2c1CCN(Cc1ccccc1)C2 | 1.04 |
| Cc1cc(C)cc(COc2ccc3c(C)c(CCC(=O)O)c(=O)oc3c2C)c1 | 2.64 (active) |
| CC(=O)NC[C@H]1CN(c2ccc(-c3ccc(CNCc4cn[nH]n4)cc3)c(F)c2)C(=O)O1 | 1.37 |
| COc1ccc(Cn2cnc3c(-c4ccco4)nc(Cl)nc32)cc1 | 1.59 (active) |
| Brc1c(-c2ccc3c(c2)OCO3)nc2ncccn12 | 1.12 |
| Cc1cc(NCC(C)C)c2n[nH]c(-c3ccccc3)c2n1 | 1.11 |
| COc1cc(C(F)(F)F)nc2ccc(C)c(N)c12 | 1.03 |
| Cc1ccc(NC(=O)c2cc(S(=O)(=O)NC(C)(C)C)ccc2C)nc1 | 1.21 |
| O=C(CCC1CCCCC1)Nc1cccc(-c2nnc(-c3ccco3)o2)c1 | 1.57 (active) |
| N#Cc1nc(-c2ccccc2)oc1S(=O)(=O)c1ccc(Cl)cc1 | 1.12 |
| CCc1nc2ccc(C(=O)NCc3ccc4c(c3)OCO4)cn2c1N(C)Cc1cccs1 | 2.01 (active) |
| CC[C@H](Sc1nc2ccccc2o1)C(=O)Nc1nnc(C)s1 | 1.3 |
| COc1cccc(-c2nc3c(N4CCCC4)cccc3n2C[C@H]2CCCN2)n1 | 1.21 |
| COc1ccccc1CNC(=O)c1cc(C2CC2)nc2c1cnn2C(C)C | 1.62 (active) |
| O=C(NCCc1ccccc1)c1cc(-c2cccnc2)cnc1NCC1CC1 | 2 (active) |
| O=C(C1CCCCC1)N1CC(=O)N2CCc3ccccc3[C@@H]2C1 | 1.04 |
| CCCn1c(NC(=O)c2ccc3ccccc3n2)nc2ccccc21 | 1.4 |
| Brc1cncc(-c2cc(NCCCn3ccnc3)nc(-c3ccccc3)n2)c1 | 2.73 (active) |
